A word on the inhibition: it is the change of the read-out against control, counted positive when it falls.

Calls of active or inactive are those of the source.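 How the source made its calls: active means inhibition above 20% together with a positive visual image hit; inconclusive means visual image hit but inhibition not above 20%; inactive means no visual image hit.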

This experiment can be described thus: inhibitors of TNFa-induced NFkB p65 translocation, primary screen, imaging, HUVEC, MLSMR starter and 10KST1 sets (AID 438).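 Further: compound added about 3h40 before a 20 min TNFalpha stimulation.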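 On inhibition: signal is the nuclear over cytoplasmic p65 intensity ratio per well.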 The conditions noted are these: HUVEC TNFa-induced p65 nuclear translocation; cell count: measured here: nuclei count (cytotoxicity indicator), at 2.08 µM; inhibition: at 2 µM, stronger effect = higher value, 0% TNFa-plus-vehicle, 100% no-TNFa wells.
With `Cc1ccc(N(C(C)C(=O)Nc2ccc(S(=O)(=O)N3CCOCC3)cc2)S(C)(=O)=O)cc1` (stereo not given), the inhibition was -7.3% (inactive) and the cell count is 522.
For `c1ccc(N2CCN(Cc3cn4cccnc4n3)CC2)cc1`, in that order: -18.4% (inactive) and 683.
In the case of `Oc1ccc(N2CCN(C(c3ccncc3)c3nnnn3C3CCCC3)CC2)cc1` (stereo not given), the cell count was found to be 661 and the inhibition is -18.3% (inactive).
For `COC(=O)[C@H](C)NC(=O)Nc1cccc(C(F)(F)F)c1`, the cell count came to 483 and the inhibition is -2.7% (inactive).
Turning to `CCCCNC(=O)c1nc2ncc(Br)cn2n1`, the cell count turned out to be 665 and the inhibition is 0% (inactive).
As to `CCN1CCN(C(c2cccs2)C(C)NC(=O)c2ccccc2)CC1` (stereo not given), the inhibition is -0.3% (inactive) and the cell count is 528.
Consider `COc1ccc(C2C(C#N)=C(N)Oc3cc4c(cc32)OCO4)cc1` (stereo not given), for which the inhibition was 3.5% (inactive) and the cell count amounted to 496.
With `CCn1c(=O)c(C(=O)NCc2ccc(OC)cc2)c(O)c2ccccc21`, the inhibition was 12.5% (inactive) and the cell count was found to be 685.
As for `CCOC(=O)c1ccccc1NC(=O)c1ccc2c(=O)n3c(nc2c1)CCCCC3`, the cell count is 472 and the inhibition is 15.6% (inactive).
As to `CN(CCc1ccccn1)c1ncnc2[nH]ncc12`, the inhibition was 8.1% (inactive) and the cell count came out at 591.
Take `CN(C(=O)c1cc2sccc2n1C)C1CCCCC1`: the cell count was 227 and the inhibition is 1% (inactive).
Consider `COc1ccc(-n2c(SCC(=O)N3CCCCC3C)nnc2-c2cccnc2)cc1` (stereo not given), for which the cell count worked out at 584 and the inhibition was -12.2% (inactive).
In the case of `CCn1nnc(NC(=O)c2ccccc2Br)n1`, the cell count was determined as 229 and the inhibition is 10.3% (inactive).
In the case of `CC(=O)N1CCN(c2ccc(S(=O)(=O)N3CCCCC3)cn2)CC1`, the cell count is 719 and the inhibition was 0.8% (inactive).
`CC1CCN(C(=O)CSCC(=O)Nc2nc(-c3cccs3)cs2)CC1`: the cell count was 734 and the inhibition was -3.4% (inactive).

Values taken from PubChem BioAssay.
